# Measured values published in paper PMC7862700, “An all-to-all approach to the identification of sequence-specific readers for epigenetic DNA modifications on cytosine”.
# How the values were obtained:
# Assay in all cases: DAPPL (digital affinity profiling via proximity ligation, sequencing); 10 mM Tris-HCl pH 7.5, 50 mM NaCl, 1 mM DTT, 4% glycerol, room temperature, 30 min; GST-TFs on glutathione beads, 16-mer random dsDNA library, 0.1% formaldehyde crosslink after washing; high values mean tight binding
# [1] = target: T1, FLI1 (Homo sapiens, UniProt Q01543 1-452); conditions: protein: recombinant; tags: N-terminal GST; dsDNA, one strand shown
# T1 sequence: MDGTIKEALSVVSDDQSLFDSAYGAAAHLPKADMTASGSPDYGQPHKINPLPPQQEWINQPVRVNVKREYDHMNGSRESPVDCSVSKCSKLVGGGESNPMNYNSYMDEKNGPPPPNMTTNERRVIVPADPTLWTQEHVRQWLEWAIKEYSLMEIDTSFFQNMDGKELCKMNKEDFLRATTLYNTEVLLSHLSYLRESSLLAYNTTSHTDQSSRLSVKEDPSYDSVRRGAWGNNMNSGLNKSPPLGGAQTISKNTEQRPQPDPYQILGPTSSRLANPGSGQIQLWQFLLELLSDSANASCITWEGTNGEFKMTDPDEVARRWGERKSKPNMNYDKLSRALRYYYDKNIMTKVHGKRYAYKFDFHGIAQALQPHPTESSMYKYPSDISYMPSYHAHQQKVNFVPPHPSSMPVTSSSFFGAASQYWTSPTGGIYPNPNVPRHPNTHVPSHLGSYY
# Outline: (§1)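 Human transcription factors fused to GST were expressed in yeast, captured on glutathione beads, given DNA barcodes and pooled with a GST-only negative control. Pools were incubated with 200 nmole of a 16-mer random double-stranded DNA library in Tris/NaCl/DTT/glycerol buffer at room temperature for 30 min. They were then washed, crosslinked with 0.1% formaldehyde, proximity-ligated (BsaI/T4 ligase, 1 h, 37 °C), PCR-amplified and sequenced on an Illumina NextSeq500. Binding signal is each 6-mer's read frequency for a factor divided by its frequency for the GST control.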
# [2] = target: T2, ELK1 (Homo sapiens, UniProt P19419 1-428); conditions: protein: recombinant; tags: N-terminal GST; dsDNA, one strand shown
# T2 sequence: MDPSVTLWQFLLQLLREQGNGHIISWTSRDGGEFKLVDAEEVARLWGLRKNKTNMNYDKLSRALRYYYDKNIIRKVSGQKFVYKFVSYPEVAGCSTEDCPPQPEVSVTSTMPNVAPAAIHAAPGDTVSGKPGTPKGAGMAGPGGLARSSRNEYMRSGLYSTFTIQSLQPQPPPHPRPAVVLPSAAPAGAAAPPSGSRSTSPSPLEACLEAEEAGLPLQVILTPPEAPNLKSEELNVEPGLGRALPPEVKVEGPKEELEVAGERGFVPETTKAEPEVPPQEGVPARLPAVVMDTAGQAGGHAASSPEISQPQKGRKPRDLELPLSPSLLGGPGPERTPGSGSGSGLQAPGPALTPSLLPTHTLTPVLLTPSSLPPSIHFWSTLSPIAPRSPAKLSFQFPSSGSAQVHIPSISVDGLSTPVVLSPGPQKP
# Outline: as §1
# [3] = target: T3, GABPA (Homo sapiens, UniProt Q06546 1-454); conditions: protein: recombinant; tags: N-terminal GST; dsDNA, one strand shown
# T3 sequence: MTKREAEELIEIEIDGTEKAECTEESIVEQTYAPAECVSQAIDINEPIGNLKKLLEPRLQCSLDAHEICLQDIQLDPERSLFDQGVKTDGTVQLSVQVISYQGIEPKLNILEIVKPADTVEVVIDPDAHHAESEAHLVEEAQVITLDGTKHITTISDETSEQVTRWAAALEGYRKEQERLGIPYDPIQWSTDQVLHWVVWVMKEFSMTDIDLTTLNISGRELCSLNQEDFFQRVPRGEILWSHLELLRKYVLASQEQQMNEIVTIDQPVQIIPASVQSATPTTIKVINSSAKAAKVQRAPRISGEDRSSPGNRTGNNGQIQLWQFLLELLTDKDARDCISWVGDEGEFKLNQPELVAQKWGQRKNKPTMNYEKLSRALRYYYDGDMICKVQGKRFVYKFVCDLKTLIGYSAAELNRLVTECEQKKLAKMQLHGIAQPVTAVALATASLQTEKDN
# Outline: as §1
# [4] = target: T4, ERG (Homo sapiens, UniProt P11308 1-479); conditions: protein: recombinant; tags: N-terminal GST; dsDNA, one strand shown
# T4 sequence: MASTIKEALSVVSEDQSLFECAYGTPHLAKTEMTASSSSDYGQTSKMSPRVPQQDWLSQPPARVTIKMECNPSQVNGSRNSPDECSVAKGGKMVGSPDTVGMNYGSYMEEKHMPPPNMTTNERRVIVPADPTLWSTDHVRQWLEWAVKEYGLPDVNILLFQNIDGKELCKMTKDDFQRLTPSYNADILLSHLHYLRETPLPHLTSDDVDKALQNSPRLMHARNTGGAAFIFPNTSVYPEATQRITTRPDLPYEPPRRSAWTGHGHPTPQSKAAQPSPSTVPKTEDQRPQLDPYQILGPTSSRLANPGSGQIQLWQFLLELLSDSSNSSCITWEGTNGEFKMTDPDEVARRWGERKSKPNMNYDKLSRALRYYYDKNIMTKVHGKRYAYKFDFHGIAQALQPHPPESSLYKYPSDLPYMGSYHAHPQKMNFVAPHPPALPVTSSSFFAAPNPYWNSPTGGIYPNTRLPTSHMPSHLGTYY
# Outline: as §1
# [5] = target: ELF1 (Homo sapiens, UniProt P32519 1-619); conditions: protein: recombinant; tags: N-terminal GST; dsDNA, one strand shown
# Outline: as §1
# [6] = target: T5, EHF (Homo sapiens, UniProt Q9NZC4 1-300); conditions: protein: recombinant; tags: N-terminal GST; dsDNA, one strand shown
# T5 sequence: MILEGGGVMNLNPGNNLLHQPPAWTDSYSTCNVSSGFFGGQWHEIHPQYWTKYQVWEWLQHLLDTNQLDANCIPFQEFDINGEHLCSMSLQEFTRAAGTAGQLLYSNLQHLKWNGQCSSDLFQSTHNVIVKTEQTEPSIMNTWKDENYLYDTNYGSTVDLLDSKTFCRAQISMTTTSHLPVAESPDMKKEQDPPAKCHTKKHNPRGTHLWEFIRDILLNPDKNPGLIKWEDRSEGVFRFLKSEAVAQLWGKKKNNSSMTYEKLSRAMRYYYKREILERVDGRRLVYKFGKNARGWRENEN
# Outline: as §1
# [7] = target: SPI1 (Homo sapiens, UniProt P17947 1-270); conditions: protein: recombinant; tags: N-terminal GST; dsDNA, one strand shown
# Outline: as §1
# [8] = target: SPIB (Homo sapiens, UniProt Q01892 1-262); conditions: protein: recombinant; tags: N-terminal GST; dsDNA, one strand shown
# Outline: as §1
# [9] = target: T6, ELK3 (Homo sapiens, UniProt P41970 1-407); conditions: protein: recombinant; tags: N-terminal GST; dsDNA, one strand shown
# T6 sequence: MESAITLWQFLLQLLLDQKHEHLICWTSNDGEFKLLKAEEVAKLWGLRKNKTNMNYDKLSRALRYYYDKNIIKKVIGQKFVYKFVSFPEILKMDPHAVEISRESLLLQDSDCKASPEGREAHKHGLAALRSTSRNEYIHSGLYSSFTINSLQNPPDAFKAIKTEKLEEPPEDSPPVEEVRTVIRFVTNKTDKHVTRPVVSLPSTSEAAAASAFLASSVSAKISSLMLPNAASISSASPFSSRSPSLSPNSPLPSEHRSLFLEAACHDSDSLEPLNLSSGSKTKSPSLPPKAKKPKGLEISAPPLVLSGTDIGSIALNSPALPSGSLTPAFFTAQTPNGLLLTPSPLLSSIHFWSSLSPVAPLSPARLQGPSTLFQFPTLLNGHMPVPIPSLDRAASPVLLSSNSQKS
# Outline: as §1
# [10] = target: T7, FEV (Homo sapiens, UniProt Q99581 1-238); conditions: protein: recombinant; tags: N-terminal GST; dsDNA, one strand shown
# T7 sequence: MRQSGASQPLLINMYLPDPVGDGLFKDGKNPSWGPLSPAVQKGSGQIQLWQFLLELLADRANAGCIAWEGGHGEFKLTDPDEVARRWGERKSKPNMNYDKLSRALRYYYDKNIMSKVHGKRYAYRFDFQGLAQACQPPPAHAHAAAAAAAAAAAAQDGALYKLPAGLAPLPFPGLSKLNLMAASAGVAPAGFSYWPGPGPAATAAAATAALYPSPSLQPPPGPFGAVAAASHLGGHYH
# Outline: as §1
# [11] = target: ETV5 (Homo sapiens, UniProt P41161 1-510); conditions: protein: recombinant; tags: N-terminal GST; dsDNA, one strand shown
# Outline: as §1
# [12] = target: HSF1 (Homo sapiens, UniProt Q00613 1-529); conditions: protein: recombinant; tags: N-terminal GST; chain copies: 3; dsDNA, one strand shown
# Outline: as §1
# [13] = target: T8, SPIC (Homo sapiens, UniProt Q8N5J4 1-248); conditions: protein: recombinant; tags: N-terminal GST; dsDNA, one strand shown
# T8 sequence: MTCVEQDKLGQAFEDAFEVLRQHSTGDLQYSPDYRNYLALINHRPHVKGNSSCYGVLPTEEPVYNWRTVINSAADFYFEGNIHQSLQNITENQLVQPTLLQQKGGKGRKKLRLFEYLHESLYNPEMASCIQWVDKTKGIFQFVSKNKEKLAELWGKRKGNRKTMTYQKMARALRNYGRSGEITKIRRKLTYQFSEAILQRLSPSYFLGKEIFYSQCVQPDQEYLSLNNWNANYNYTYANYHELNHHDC
# Outline: as §1
# [14] = target: ELF4 (Homo sapiens, UniProt Q99607 1-663); conditions: protein: recombinant; tags: N-terminal GST; dsDNA, one strand shown
# Outline: as §1
# [15] = target: T9, ELK4 (Homo sapiens, UniProt P28324-2 1-405); conditions: protein: recombinant; tags: N-terminal GST; dsDNA, one strand shown
# T9 sequence: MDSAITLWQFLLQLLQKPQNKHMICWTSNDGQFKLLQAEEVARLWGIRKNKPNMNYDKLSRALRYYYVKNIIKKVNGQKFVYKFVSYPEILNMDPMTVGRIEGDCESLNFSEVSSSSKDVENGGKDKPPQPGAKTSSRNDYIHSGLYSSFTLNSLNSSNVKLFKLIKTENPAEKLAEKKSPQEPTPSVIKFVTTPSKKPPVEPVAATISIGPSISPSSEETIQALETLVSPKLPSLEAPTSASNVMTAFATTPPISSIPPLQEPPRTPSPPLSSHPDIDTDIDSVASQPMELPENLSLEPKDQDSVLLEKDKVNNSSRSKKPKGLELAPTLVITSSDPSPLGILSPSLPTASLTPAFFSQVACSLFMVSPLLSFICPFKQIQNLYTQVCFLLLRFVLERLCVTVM
# Outline: as §1
# [16] = target: T10, ETV2 (Homo sapiens, UniProt O00321 1-342); conditions: protein: recombinant; tags: N-terminal GST; dsDNA, one strand shown
# T10 sequence: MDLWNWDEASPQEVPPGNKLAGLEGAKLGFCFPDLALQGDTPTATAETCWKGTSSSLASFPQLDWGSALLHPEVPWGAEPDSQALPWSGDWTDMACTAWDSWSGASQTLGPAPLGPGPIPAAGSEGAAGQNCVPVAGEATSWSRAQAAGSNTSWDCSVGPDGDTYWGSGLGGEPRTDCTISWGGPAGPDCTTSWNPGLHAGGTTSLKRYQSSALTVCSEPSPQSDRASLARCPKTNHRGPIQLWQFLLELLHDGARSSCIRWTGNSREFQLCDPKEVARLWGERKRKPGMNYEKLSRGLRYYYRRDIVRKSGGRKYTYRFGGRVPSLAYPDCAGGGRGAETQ
# Outline: as §1
# [17] = target: T11, ELF3 (Homo sapiens, UniProt P78545 1-371); conditions: protein: recombinant; tags: N-terminal GST; dsDNA, one strand shown
# T11 sequence: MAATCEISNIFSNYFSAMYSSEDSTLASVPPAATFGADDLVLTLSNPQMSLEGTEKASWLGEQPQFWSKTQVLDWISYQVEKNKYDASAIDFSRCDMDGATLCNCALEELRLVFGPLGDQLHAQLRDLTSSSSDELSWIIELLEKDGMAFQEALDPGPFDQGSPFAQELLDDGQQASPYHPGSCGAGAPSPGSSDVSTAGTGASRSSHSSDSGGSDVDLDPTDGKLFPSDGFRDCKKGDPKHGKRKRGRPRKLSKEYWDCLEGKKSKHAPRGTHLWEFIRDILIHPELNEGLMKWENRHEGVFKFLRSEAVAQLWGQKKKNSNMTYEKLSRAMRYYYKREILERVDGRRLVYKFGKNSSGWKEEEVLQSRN
# Outline: as §1
# [18] = target: CRX (Homo sapiens, UniProt O43186 1-299); conditions: protein: recombinant; tags: N-terminal GST; dsDNA, one strand shown
# Outline: as §1
# [19] = target: ETV1 (Homo sapiens, UniProt P50549 1-477); conditions: protein: recombinant; tags: N-terminal GST; dsDNA, one strand shown
# Outline: as §1
# ETV5, sequence (P41161 whole entry): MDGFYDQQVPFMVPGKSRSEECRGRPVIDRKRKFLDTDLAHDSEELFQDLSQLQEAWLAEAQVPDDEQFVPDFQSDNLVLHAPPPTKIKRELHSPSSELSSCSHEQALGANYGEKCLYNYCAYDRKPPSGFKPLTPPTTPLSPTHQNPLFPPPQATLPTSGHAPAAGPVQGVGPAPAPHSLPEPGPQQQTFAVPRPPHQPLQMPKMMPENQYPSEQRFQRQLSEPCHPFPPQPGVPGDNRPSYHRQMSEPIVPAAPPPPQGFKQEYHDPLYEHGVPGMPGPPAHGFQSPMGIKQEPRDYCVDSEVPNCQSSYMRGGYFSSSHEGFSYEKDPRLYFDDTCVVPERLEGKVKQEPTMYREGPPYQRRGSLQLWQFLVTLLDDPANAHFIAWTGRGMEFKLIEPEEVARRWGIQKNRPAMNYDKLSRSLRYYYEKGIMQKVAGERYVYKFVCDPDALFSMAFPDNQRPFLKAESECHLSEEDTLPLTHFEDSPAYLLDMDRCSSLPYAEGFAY
# ELF1, sequence (P32519 whole entry): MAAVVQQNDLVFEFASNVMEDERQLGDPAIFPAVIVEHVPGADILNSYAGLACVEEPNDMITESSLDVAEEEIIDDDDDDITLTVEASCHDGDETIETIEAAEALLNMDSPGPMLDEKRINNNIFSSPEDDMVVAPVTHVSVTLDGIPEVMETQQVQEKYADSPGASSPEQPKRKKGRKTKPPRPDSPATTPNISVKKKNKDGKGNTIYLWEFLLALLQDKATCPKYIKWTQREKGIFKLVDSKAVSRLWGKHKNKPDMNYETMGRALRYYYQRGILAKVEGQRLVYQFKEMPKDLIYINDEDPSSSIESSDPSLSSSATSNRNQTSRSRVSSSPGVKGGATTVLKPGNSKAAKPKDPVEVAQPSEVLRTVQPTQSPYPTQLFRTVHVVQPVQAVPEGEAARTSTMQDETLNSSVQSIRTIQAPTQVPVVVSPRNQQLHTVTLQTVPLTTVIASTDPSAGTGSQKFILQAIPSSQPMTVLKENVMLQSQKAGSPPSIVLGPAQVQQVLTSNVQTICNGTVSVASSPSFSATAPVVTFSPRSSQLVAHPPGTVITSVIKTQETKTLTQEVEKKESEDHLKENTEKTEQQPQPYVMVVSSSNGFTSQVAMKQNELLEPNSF
# ELF4, sequence (Q99607 whole entry): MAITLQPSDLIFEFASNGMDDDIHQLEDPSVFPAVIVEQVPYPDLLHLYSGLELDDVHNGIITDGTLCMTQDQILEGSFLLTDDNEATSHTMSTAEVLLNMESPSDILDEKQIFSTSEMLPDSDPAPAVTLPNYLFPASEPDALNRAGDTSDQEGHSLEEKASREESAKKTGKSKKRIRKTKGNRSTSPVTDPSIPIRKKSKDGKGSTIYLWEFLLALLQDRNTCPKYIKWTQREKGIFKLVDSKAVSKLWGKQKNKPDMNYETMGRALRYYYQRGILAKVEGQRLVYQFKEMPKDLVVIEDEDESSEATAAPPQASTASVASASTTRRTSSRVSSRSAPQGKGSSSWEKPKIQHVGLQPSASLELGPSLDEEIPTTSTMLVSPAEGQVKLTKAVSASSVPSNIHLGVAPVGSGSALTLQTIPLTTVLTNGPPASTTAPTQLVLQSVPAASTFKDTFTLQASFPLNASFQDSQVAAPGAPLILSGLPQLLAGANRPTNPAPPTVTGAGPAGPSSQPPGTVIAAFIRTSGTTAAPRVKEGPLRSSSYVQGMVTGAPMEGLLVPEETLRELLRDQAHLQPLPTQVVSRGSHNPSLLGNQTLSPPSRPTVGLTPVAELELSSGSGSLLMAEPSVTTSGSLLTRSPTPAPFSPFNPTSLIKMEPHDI
# HSF1, sequence (Q00613 whole entry): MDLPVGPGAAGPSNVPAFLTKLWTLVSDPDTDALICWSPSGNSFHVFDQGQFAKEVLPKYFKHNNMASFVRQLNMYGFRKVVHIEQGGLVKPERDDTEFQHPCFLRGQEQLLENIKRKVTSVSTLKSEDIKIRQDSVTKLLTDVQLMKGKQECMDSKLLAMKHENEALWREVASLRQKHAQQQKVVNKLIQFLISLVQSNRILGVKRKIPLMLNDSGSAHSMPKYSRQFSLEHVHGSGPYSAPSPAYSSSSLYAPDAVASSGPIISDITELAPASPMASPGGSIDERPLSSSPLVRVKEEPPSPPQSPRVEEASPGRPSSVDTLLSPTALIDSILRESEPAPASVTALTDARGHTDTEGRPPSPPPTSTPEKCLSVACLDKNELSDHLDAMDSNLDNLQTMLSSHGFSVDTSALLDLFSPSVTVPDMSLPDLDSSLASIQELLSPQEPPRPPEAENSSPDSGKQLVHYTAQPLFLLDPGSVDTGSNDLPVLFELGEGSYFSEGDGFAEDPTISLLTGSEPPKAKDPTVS
# CRX, sequence (O43186 whole entry): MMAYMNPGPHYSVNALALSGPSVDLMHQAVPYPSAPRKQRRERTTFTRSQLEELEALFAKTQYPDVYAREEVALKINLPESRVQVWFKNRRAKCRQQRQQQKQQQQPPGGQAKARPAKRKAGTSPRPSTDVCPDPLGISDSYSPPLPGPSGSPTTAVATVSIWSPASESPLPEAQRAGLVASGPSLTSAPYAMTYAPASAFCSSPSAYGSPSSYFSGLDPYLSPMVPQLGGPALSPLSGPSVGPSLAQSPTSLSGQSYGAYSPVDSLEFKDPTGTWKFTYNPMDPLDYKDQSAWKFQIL
# ETV1, sequence (P50549 whole entry): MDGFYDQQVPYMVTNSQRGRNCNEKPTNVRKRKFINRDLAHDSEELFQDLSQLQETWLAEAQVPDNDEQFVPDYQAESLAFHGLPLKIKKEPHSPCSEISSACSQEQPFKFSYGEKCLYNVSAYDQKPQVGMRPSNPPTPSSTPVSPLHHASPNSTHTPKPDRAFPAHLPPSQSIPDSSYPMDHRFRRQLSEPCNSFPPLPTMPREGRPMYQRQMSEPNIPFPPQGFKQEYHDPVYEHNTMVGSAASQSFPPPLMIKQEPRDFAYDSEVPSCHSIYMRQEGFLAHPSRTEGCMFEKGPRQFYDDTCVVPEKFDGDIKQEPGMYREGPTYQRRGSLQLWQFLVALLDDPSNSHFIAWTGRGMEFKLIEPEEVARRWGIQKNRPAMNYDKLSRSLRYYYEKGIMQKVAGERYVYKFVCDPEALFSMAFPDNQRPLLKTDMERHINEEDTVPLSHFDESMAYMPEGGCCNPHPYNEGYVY
# SPIB, sequence (Q01892 whole entry): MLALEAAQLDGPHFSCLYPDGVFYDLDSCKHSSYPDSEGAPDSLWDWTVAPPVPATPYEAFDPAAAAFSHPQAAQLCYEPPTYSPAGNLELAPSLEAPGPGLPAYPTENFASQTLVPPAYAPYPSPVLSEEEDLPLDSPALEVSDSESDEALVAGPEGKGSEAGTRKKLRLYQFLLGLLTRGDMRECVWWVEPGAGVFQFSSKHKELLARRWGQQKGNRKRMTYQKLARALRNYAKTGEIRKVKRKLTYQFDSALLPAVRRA
sequence,measurement,setting,value
TTAACT,binding signal,[1],"1.18 fold enrichment (6-mer frequency, TF over GST control)"
same,binding signal,[2],"1.14 fold enrichment (6-mer frequency, TF over GST control)"
same,binding signal,[3],"1.15 fold enrichment (6-mer frequency, TF over GST control)"
same,binding signal,[4],"1.17 fold enrichment (6-mer frequency, TF over GST control)"
same,binding signal,[5],"1.27 fold enrichment (6-mer frequency, TF over GST control)"
same,binding signal,[6],"1.1 fold enrichment (6-mer frequency, TF over GST control)"
same,binding signal,[7],"1.23 fold enrichment (6-mer frequency, TF over GST control)"
same,binding signal,[8],"1.21 fold enrichment (6-mer frequency, TF over GST control)"
same,binding signal,[9],"1.19 fold enrichment (6-mer frequency, TF over GST control)"
same,binding signal,[10],"1.25 fold enrichment (6-mer frequency, TF over GST control)"
same,binding signal,[11],"1.2 fold enrichment (6-mer frequency, TF over GST control)"
same,binding signal,[12],"1.79 fold enrichment (6-mer frequency, TF over GST control)"
same,binding signal,[13],"1.36 fold enrichment (6-mer frequency, TF over GST control)"
same,binding signal,[14],"1.23 fold enrichment (6-mer frequency, TF over GST control)"
same,binding signal,[15],"1.2 fold enrichment (6-mer frequency, TF over GST control)"
same,binding signal,[16],"1.17 fold enrichment (6-mer frequency, TF over GST control)"
same,binding signal,[17],"1.21 fold enrichment (6-mer frequency, TF over GST control)"
same,binding signal,[18],"2.72 fold enrichment (6-mer frequency, TF over GST control)"
same,binding signal,[19],"1.16 fold enrichment (6-mer frequency, TF over GST control)"
